Source: PubChem
FMDV antiviral – High Throughput Screening for Foot and Mouth Disease Virus Antivirals; FMDV antiviral cell-based qHTS; Potency, µM (top dose mostly 57.9 µM), without a hit: at the top dose activity change, negative = inhibition, actives largely listed as inhibitors; 410,000 compounds, 1.2% hits; AID 1159524, 2015; calls by dose curve; tested in HEK293T cells; note: read-out not given here; potency is the fitted concentration of half-maximal effect; nearly all actives have a fitted effect of over 45% in size
HCV inhibitor – qHTS Assay for Inhibitors of Hepatitis C Virus (HCV); Huh7.5.1 HCVcc-Cre infection, luciferase reporter, 44 h; 340,000 compounds, 3.4% hits; Potency, µM (titrated, usually from 41.8 µM), for inactives: at the highest dose activity change, negative = inhibition, usual class: inhibitors; active = well fitted inhibition curve with a large enough effect; inconclusive = small, poorly fitted or top-dose-only effect, or another doubt; inactive = no such curve, though single readings can be large or run the other way; note: potency is the fitted concentration of half-maximal effect
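A cell-based infection assay in which seeded cells (1,000 per well) receive test compound after 4 h, are inoculated with HCVcc-Cre at approximately 0.5 moi, and are incubated 44 h before luminescence detection.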
Lassa entry inh – qHTS for Inhibitors of binding or entry into cells for Lassa Virus; Lassa virus pseudotype entry inhibition, cell reporter; Potency, µM (top dose mostly 37.9 µM), for inactives: at the highest dose activity change, negative = inhibition, most hits filed as inhibitors; AID 540256, 2011; 300,000 compounds, 1.2% hits; calls by dose curve; tested in HEK293 cells; note: potency is the fitted concentration of half-maximal effect; nearly all actives have a fitted effect of over 50% in size
HCMV inh – qHTS Assay for inhibitors of the human cytomegalovirus (HCMV); HFF cells, HCMV-luciferase reporter, 72 h; active compounds read low; activity change, negative = inhibition, % at 57.5 µM; 410,000 compounds, 4.5% hits; AID 1259415, 2018; in the data active = activity change below about -60%; inconclusive = no clear call, values can overlap the other calls; inactive = above about -39%
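After 16 h attachment at 37C, HFF cells received test compound and HCMV-luciferase (1 PFU/cell); reporter luminescence read 72 h later, data normalized against buffer-only and known inhibitor Salinomycin.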
Marburg entry inh – qHTS for inhibitors of binding or entry into cells for Marburg Virus; AID 540276, 2011; Potency, µM (top dose mostly 37.8 µM), without a hit: at the top dose activity change, negative = inhibition, actives largely listed as inhibitors; Marburg virus pseudotyped entry inhibition, cell reporter; 300,000 compounds, 1.8% hits; calls by dose curve; tested in HEK293 cells; note: potency is the fitted concentration of half-maximal effect
Active calls of the source: *; ? = inconclusive; . = no result given; ! = not active in a repeat; [ ] = remark or other dose. A selection: hits, their analogues and other compounds. The true share with any hit is near 7.9%. % is set by controls: 0 for no effect and ±100 for the full control effect.

SMILES	FMDV antiviral	HCV inhibitor	Lassa entry inh	HCMV inh	Marburg entry inh
CCc1ccc(Nc2n[n+](-c3ccccc3)c(-c3ccc(OCc4ccccc4)cc3)s2)cc1	-1%	?	.	-96*	.
COc1ccc(/C=C/C(=O)N(C)CC(=O)Nc2cccc(F)c2)cc1S(=O)(=O)N1CCCCC1	29%	?	-29%	-5	?
CC1CC(Nc2ccccc2)c2ccccc2N1C(=O)c1cccnc1 (stereo not drawn)	.	5.6µM*	-29%	-36	?
COc1ccc(NC(NC(=O)c2cccnc2)C(Cl)(Cl)Cl)cc1 (stereo not drawn)	21%	14%	-8%[46.1 µM]	-85*	?
CCOC(=O)N1CCN(C(=O)c2cc(COc3ccc4ncccc4c3)on2)CC1	?	7.9µM*	-13%[46.1 µM]	-74*	?
COc1cc2c(c(OC)c1OC)C(c1ccccc1)(c1ccccc1)CC2NC(=O)C(F)(F)F (stereo not drawn)	.	.	.	.	-10%[14.2 µM]
O=[N+]([O-])c1cccc(NC(=S)Nc2nc(-c3ccc(Cl)cc3Cl)cs2)c1	.	.	.	-87*	.
CCOC(=O)c1ccc(NC(=S)N(CCN(C)C)Cc2cccs2)cc1	54%	-26%	?	-61*	?
Cc1ccc2c3c(cccc13)-c1ccccc1C2=O	71%	5.6µM*	?	16	-2%
CN(C)c1ccc(/C=C(\C#N)C(=O)c2ccccc2)cc1	36%	9%	.	-63*	.
Cc1ccccc1C(=O)N1[C@@H](C(C)C)COc2cc(Br)ccc2S1(=O)=O	40µM*	-10%	.	-10	10µM*
C[C@@H]1COc2cc(Br)ccc2S(=O)(=O)N1	.	.	1%[46.1 µM]	.	.
CC(C)NC[C@H](O)COc1cccc2[nH]ccc12	-8%	?	13%	-81*	?
C#CCN1C(=O)[C@]2(OCCC=C[C@@H]2C)c2cc(OC)ccc21	.	.	.	.	9%[14.2 µM]
CCOC(=O)N1CCN(Cc2nc(N)nc(Nc3ccc(Oc4ccccc4)cc3)n2)CC1	32µM*	?	?	-11	?
Cc1ccc(N2C(=O)CCC(C(=O)O)C2c2cccs2)cc1 (stereo not drawn)	0%	3%	26%	62	-2%[46.1 µM]
N#Cc1cccc(NC(=O)C2CCN(c3nc(-c4ccc(Cl)cc4)no3)CC2)c1	25µM*	.	8%[46.1 µM]	?	.
Cc1ccc(C)c(CNC(=O)CN2C(=O)CSc3ccc(S(=O)(=O)N(C)C)cc32)c1	-4%	.	1%[46.1 µM]	-1	.
CCCn1c(-c2nonc2N)nc2ccccc21	0%	-28%	-2%	?	11%
O=c1c(N2CCN(c3cccc(C(F)(F)F)c3)CC2)csc2ccccc12	-25%	.	8%[46.1 µM]	-4	.
CCOC(=O)[C@H](CCc1ccccc1)N[C@@H](C)C(=O)N1Cc2cc(OC)c(OC)cc2C[C@H]1C(=O)O	-16%	.	.	.	.
Cc1cc(S(=O)(=O)NCC(c2ccc3c(c2)OCO3)N2CCOCC2)ccc1F (stereo not drawn)	6%	3%	.	-64*	.
CCOc1ccc(Cl)cc1S(=O)(=O)N1CCC(C(=O)NCc2ccccn2)CC1	6%	12%	.	26	6%[46.1 µM]
COc1ccccc1C1CCN(Cc2ccc3ccccc3c2)CC1	?	-13%	7%	-67*	7.1µM*
O=C(CN1C(=O)CC(c2ccc(F)cc2)=Nc2ccccc21)NCc1ccccc1Cl	5%	.	1%[46.1 µM]	-64*	.
SMILES	FMDV antiviral	HCV inhibitor	Lassa entry inh	HCMV inh	Marburg entry inh
CCOC(=O)[C@]12Cc3cc(OC)ccc3[C@H]1N(CC(=O)OC)C(=O)c1ccccc12	-18%	.	.	-11	.
Cc1ccc(Cl)cc1N1CCN(CC(=O)Nc2ccc(CN3CCCCC3)cc2)CC1	?	8.9µM*	?	-36	?
O=C(CCn1cnc(-c2ccccc2)c1-c1ccccc1)N/N=C/c1ccccc1O	-7%	?	23µM*	?	?
CC(=O)Oc1ccc2c(c1)CC[C@@H]1[C@@H]2CC[C@]2(C)[C@@H](O)CC[C@@H]12	-7%	.	.	.	.
CCN(CC(O)Cn1c2ccccc2c2ccccc21)S(=O)(=O)c1ccc(C)cc1 (stereo not drawn)	-8%	3.2µM*	?	12	?
COc1ccc2ccccc2c1/C=N/NC(=O)c1cccc([N+](=O)[O-])c1	2%	?	-2%[46.1 µM]	-62*	-1%[46.1 µM]
COc1ccc(Oc2ccc(NC(=O)c3ccccc3C)cc2)cc1	-14%	?	?	-85*	-13%[46.1 µM]
O=C(NNC(=S)Nc1ccc(F)cc1)c1cccc([N+](=O)[O-])c1	27%	8%	?	42	?
COC(=O)[C@H](CC(C)C)N(Cc1ccccc1)S(=O)(=O)N(Cc1ccccc1)[C@@H](CC(C)C)C(=O)OC	?	7%	.	-69*	.
CC(=O)Nc1cccc(NC(=O)CCNC(=O)c2ccccc2)c1	4%	3.2µM*	-3%	-14	26%
OC(c1ccccc1)(c1ccccc1)C1CCN(CCCOc2ccc(C(F)(F)F)cc2)CC1	.	.	.	-81*	.
Brc1ccc(-c2csc3ncnc(-n4nnc5ccccc54)c23)cc1	?	?	?	-68*	13µM*
Cc1cnc(-n2ncc(C(=O)NCc3cccnc3)c2C)nc1-c1ccc(F)cc1	-26%	.	.	.	.
CC1c2cc3c(cc2CCN1C(=O)c1ccc(Br)cc1)OCCCO3 (stereo not drawn)	?	-5%	.	-15	.
COC(=O)C1=C(C)N(Cc2ccccc2)C(=NCc2ccc(OC)cc2)N[C@H]1c1ccccc1	0%	?	.	-37	.
CCOC(=O)c1c(-c2ccc(C)cc2)csc1NC(=O)c1cc(=O)c2cc(C)c(C)cc2o1	-13%	.	5%[46.1 µM]	0	18%[46.1 µM]
COc1cc(NC(=O)CN2C(=O)C(c3ccc(Cl)cc3)=NC23CCCCC3)cc(OC)c1	-26%	.	-22%[46.1 µM]	-93*	?
Brc1ccc(-[n+]2c(-c3ccccc3)cc(-c3ccccc3)cc2-c2ccccc2)cc1	?	?	.	-98*	.
COc1ccc(N2CC(C(=O)Nc3cc(C)ccn3)CC2=O)cc1 (stereo not drawn)	-4%	8%	.	-16	.
COc1ccc(-c2nc(Cn3c(=O)cc(-c4ccccc4)c4c(C)nn(C)c43)c(C)o2)cc1OC	-14%	.	-1%[46.1 µM]	6	.
Cc1ccc(Cl)cc1N1CCN(S(C)(=O)=O)CC1	.	0%	-22%	?	-10%
Cc1ccc(NC(=O)c2cc(S(=O)(=O)N3CCCC(C)C3)cn2C)c(Br)c1 (stereo not drawn)	-10%	.	-12%[46.1 µM]	-28	.
Cn1c(SCc2ccc(F)cc2)nc2ccc(C(=O)NCc3ccc(F)cc3)cc21	?	.	.	-69*	?
Cc1cc2ncn(-c3ncnc4sc5c(c34)CCCC5)c2cc1C	-13%	13%	1%	-34	?
